# Shown are actives, neighbours in structure and some others; about 2.2% of the full set was active somewhere.
# PLC-gamma1 inh – PLC-gamma1 (human) inhibition, primary screen; purified PLC-gamma1, fluorogenic substrate, fluorescence; inhibition, % at 12.2 µM; 370,000 compounds, 0.84% hits; P19174; AID 720700; in the data active means inhibition above about 9.5%
# FAS TE block – inhibitors of human fatty acid synthase thioesterase domain. 360,000 compounds, 0.67% hits. AID 602261. P49327. recombinant FAS-TE, OMFH fluorogenic substrate, fluorescence endpoint. inhibition, % at 15 µM;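 active means compounds whose normalised, plate-corrected inhibition of enzyme fluorescence in the single-dose primary screen is 50% or more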;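 further: 0% = DMSO with enzyme and 100% = substrate without enzyme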
# Cardio protect – protects H9c2 cardiomyocytes from peroxide injury. protection from H2O2 cell death, % at 20 µM. 360,000 compounds, 0.63% hits. H2O2 injury protection, ATPLite, 2 h;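 active means compounds giving at least 50% protection of heart cells from peroxide-induced death in the single-dose screen, raw or plate-pattern-corrected value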;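 further: 0% = DMSO wells with peroxide and 100% = DMSO wells without peroxide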
# PLC-beta3 inh – PLC-beta3 (human) inhibition, primary screen; inhibition, % at 12.2 µM; 370,000 compounds, 0.18% hits; Purified PLC-beta3, fluorogenic substrate, fluorescence; in the data active means inhibition above about 11%;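 further: 0% = median of compound wells on plate and 100% = full blocker control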
# FAS-TE conf – confirmation of human fatty acid synthase thioesterase inhibitors. shares compounds with FAS TE block. recombinant FAS-TE, OMFH fluorogenic substrate, fluorescence. inhibition, % at 15 µM. 2,300 compounds, 45% hits. AID 624325;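 active means compounds inhibiting the enzyme by at least 50% at 15 µM in any one of the replicates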;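 further: 0% = enzyme with DMSO only and 100% = wells lacking enzyme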
# An asterisk follows results filed as active; i = inactive; / = not tested or not shown.
SMILES,PLC-gamma1 inh,FAS TE block,Cardio protect,PLC-beta3 inh,FAS-TE conf
Nc1ncnc2c1ncn2[C@@H]1O[C@H](CNC(=O)[C@@H]2CCN2)[C@@H](O)[C@H]1O,2.0,-6.6,2.8,3.7,/
CC(C)(C)OC(=O)NCCCC[C@H](NC(=O)c1nc[nH]c1C(=O)NC1CCN(C(=O)OC(C)(C)C)CC1)C(=O)OC(C)(C)C,-4.3,84.1*,28.2,-1.4,58.8*
CCCCCN1CCCCC(NC(=O)c2cccc(F)c2)C1=O (stereo unspecified),-1.2,/,/,0.8,/
Cn1c(-c2ccccc2)cc(=NNS(C)(=O)=O)c2cc(S(=O)(=O)O)ccc21,-0.7,-8.8,1.6,-2.5,/
O=C(O)CCN(CCC(=O)O)S(=O)(=O)c1ccccc1,-1.6,-3.6,-1.2,-1.6,/
O=C(Nc1ccccc1)C(Cl)C(=O)c1ccccc1 (stereo unspecified),3.4,51.3*,9.1,-1.3,40.1
Fc1ccc(-c2n[nH]c(=S)n2N=Cc2cccc(OCc3ccccc3)c2)cc1,0.7,/,/,0.9,/
O=C(/C=C/c1cccc([N+](=O)[O-])c1)NCCSCc1cccc(Cl)c1,7.1,58.3*,-2.8,2.2,66.4*
CCCNC(=O)CSc1n[nH]c(=O)n1CCc1ccccc1,0.2,-5.6,11.5,-3.3,/
O=C(Nc1ccc(F)cc1)Nc1ccccc1F,3.3,-1.0,-13.8,3.0,/
C[C@]12C(=O)N(c3ccc(Cl)cc3)C(=O)N1[C@@H]1c3ccccc3OC[C@@H]1[C@H]2c1ccccc1,1.5,54.9*,-3.3,5.0,31.6
COC(=O)[C@]1(Cc2ccccc2)N[C@H](CN(C)C(=O)Nc2ccc(C(F)(F)F)cc2)[C@@H]2C(=O)N(Cc3ccccc3)C(=O)[C@@H]21,-0.7,62.9*,-7.1,-1.9,34.7
CC(C)C[C@H](NC(=O)c1nc[nH]c1C(=O)NC1CCN(C(=O)OC(C)(C)C)CC1)C(=O)OCc1ccccc1,8.1,58.2*,-21.1,10.3,61.4*
O=C(N[C@H](Cc1ccccc1)C(=O)NCc1ccc(OC(F)(F)F)cc1)[C@H]1O[C@@H](n2ccc(=O)[nH]c2=O)[C@H](O)[C@@H]1O,-1.1,/,/,4.0,/
Cc1cc(C)n(-c2cc(N3CCN(S(=O)(=O)c4ccc(Br)cc4)CC3)ccc2[N+](=O)[O-])n1,5.5,50.7*,-3.5,7.8,12.4
Cc1ccc(C(=O)NCCc2cccc(Cl)c2)cc1[N+](=O)[O-],4.0,51.5*,-7.6,1.1,31.7
O=C(Cn1nc(-c2ccco2)ccc1=O)Nc1ccc(Cl)c(Cl)c1,-229.7,59.2*,-0.9,-345.6,36.1*
O=S(=O)(Nc1cccc(-c2ccc(N3CCCCCC3)nn2)c1)c1ccccc1F,-1.4,55.5*,-6.2,-13.9,62.1*
COc1cc2c(cc1OC)C(=O)N1[C@H]3c4cc(Cl)ccc4OC[C@@H]3[C@H](c3ccccc3)[C@]1(C)C(=O)N2,-2.8,85.8*,3.7,-7.2,39.8
C#CCN(C[C@H]1[C@H](OC(=O)NCc2ccccc2)[C@H](OC(=O)NCc2ccccc2)C[C@H]2C(=O)N(c3ccccc3)C(=O)[C@@H]12)S(=O)(=O)c1ccc(C)cc1,0.9,62.1*,4.3,2.3,19.7
Cc1cccc(OCCCC(=O)Nc2ccc(N(C)C)cc2)c1,-2.6,-1.3,-3.3,-2.1,/
COc1ccc(C2=NN(C(=O)CSc3nc(=O)n4cccc(C)c4n3)C(c3ccc(C)cc3)C2)cc1 (stereo unspecified),7.6,90.0*,-2.1,-8.8,34.6
COc1ccc2nc(C)cc(SCC(=O)N/N=C/c3ccccc3)c2c1,-3.9,2.3,4.0,-2.3,/
COc1ccc(S(=O)(=O)c2cnc3ccc(OC)cc3c2N2CCC3(CC2)OCCO3)cc1,-2.4,71.9*,36.1,-0.6,59.6*
CC1S/C(=N\N=C\c2cccc([N+](=O)[O-])c2)N(C(C)(C)C)C1=O (stereo unspecified),8.7,54.1*,6.0,-8.2,-0.4
SMILES,PLC-gamma1 inh,FAS TE block,Cardio protect,PLC-beta3 inh,FAS-TE conf
Cc1cc2c(cc1C)C(c1cccc([N+](=O)[O-])c1)CC(=O)N2 (stereo unspecified),0.8,59.7*,-11.3,-0.6,79.4*
CCS(=O)(=O)c1ccc(-c2csc(-c3ccccc3Cl)n2)c(Cl)c1Cl,3.0,72.3*,-20.7,8.9,11.1
COC(=O)c1cc(C(=O)NCCN2C(=O)S/C(=C\c3cccs3)C2=O)cc([N+](=O)[O-])c1,3.9,60.4*,-2.1,0.4,5.4
Cc1ccc(S(=O)(=O)NCCSc2nncn2C)cc1,1.7,-5.0,6.3,-5.6,/
Cc1ccc(-c2cc(C(F)F)n3ncc(C(=O)N4CCc5ccccc54)c3n2)cc1,-0.8,52.4*,-2.5,-1.8,5.1
Cc1ccc2c(=O)n3c(nc2c1)C(Cc1ccccc1)NC(=O)c1cc2ccccc2cc1-3 (stereo unspecified),-2.5,76.4*,9.5,-12.1,35.8
O=C(NCc1ccc(Cl)cc1)C1=Cc2cc(Cl)ccc2OC1,-1.5,63.5*,-6.7,-2.2,40.4
CC(=O)OCCNc1cc(Sc2nc3ccccc3[nH]2)c2nonc2c1[N+](=O)[O-],-1.5,75.7*,-23.2,-0.2,72.3*
Cc1cccn2c(=O)c3cc(C#N)c(=NC(=O)c4cccs4)n(CCCOC(C)C)c3nc12,-112.2,52.0*,57.3*,-159.9,21.6
Cc1cc2ncn(S(=O)(=O)N3CCCCC3)c2cc1C,-1.2,5.8,-4.2,-2.5,/
Cc1ccc(S(=O)(=O)N2C[C@H]3C(=O)C[C@@H]4C(=O)N(c5ccccc5)C(=O)[C@@H]4[C@@H]3C[C@@H]2c2ccccc2)cc1,0.8,75.1*,0.3,0.2,39.2
COc1ccc(-c2cc(-c3ccc(O)cc3)nc(N)c2C#N)cc1,i,56.7*,-4.6,i,34.4
O=C(O)c1ccc(NS(=O)(=O)c2cc(Cl)ccc2Cl)cc1,2.6,-6.5,11.0,0.3,/
ClCc1csc(-c2ccc(Cl)cc2)n1,0.4,6.4,-13.7,1.4,/
Cc1ccc(NC(=O)Nn2cnnc2)cc1,1.6,-4.0,0.6,-7.4,/
COc1ccc(C(CCNCc2ccc(F)cc2)c2ccc(F)cc2)cc1 (stereo unspecified),5.2,0.5,-15.4,3.9,/
O=C(c1ccc(Cl)cc1)[C@@H]1[C@@H]2C(=O)N(c3ccccc3)C(=O)[C@@H]2C2c3ccccc3C=NN21 (stereo partly specified),-54.2,52.3*,-2.8,-55.9,35.2
CC(C)[C@H]1/C(=C/C2CC2)N2C(=O)C[C@H](c3cccc(C(F)(F)F)c3)N=C2N1Cc1ccc2c(c1)OCO2,-0.5,/,/,0.8,/

# High-throughput results: PubChem BioAssay, several laboratories
